For 21 compounds, Potency and outcome results are on record in PubChem BioAssay (NCATS).

Records with an inconclusive call do not appear. Unmarked numbers belong to inactive results. Active and inactive are the calls of the source. The call rests on the fitted dose curve; in most records, active means well fitted curve in the direction sought with a large enough effect; inconclusive means small, poorly fitted or top-dose-only effect, or another doubt; inactive means no such curve, though single readings can be large; an effect the other way counts as inactive or inconclusive.

A short description of test [1]: qHTS of pediatric cancer cell lines to identify multiple opportunities for drug repurposing: Primary screen for Rh18 cells (AID 1347102). Further: nearly all actives have a fitted effect of over 65% in size. Summed up:
(§1)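 Viability after 48 h compound treatment at 37C, 500-1,000 cells/well, read as ATP luminescence with CellTiter-Glo. Primary screens used 11-point (MIPE, 0.78 nM-46 µM) or 8-point (NPC, 0.59 nM-46 µM) final concentrations; follow-up screens used 11-point dilutions.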
A general note: Quantitative high-throughput screening tests each substance at several concentrations.

Test [2] can be described thus: qHTS of pediatric cancer cell lines to identify multiple opportunities for drug repurposing: Confirmatory screen for NB1643 cells (AID 1347109). Further: nearly all actives have a fitted effect of over 45% in size. Summed up: as §1
The nature of test [3]: qHTS of pediatric cancer cell lines to identify multiple opportunities for drug repurposing: Confirmatory screen for A673 cells (AID 1347110). Further: potency means the concentration at half of the fitted maximal effect; nearly all actives have a fitted effect of over 65% in size. The gist of the method:
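A673 cells at 500-1,000 cells/well were dosed 5 h after plating, in dilution series up to 46 uM final; primary runs used 8 or 11 points and confirmatory runs used 11 points. Viability was read by CellTiter-Glo luminescence after 48 h, against DMSO and 2.3 uM bortezomib controls.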

A short description of test [4]: qHTS of pediatric cancer cell lines to identify multiple opportunities for drug repurposing: Confirmatory screen for SK-N-MC cells (AID 1347111).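 Further: potency means the concentration at half of the fitted maximal effect; cells exposed to compound for 48 h before the readout; nearly all actives have a fitted effect of over 70% in size.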 The gist of the method:
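SK-N-MC cells at 500-1,000 cells/well in growth media were pre-incubated 5 h, then exposed to compounds at 11-point dilutions for 48 h at 37 degrees C, 5% CO2. Viability was read as CellTiter-Glo luminescence.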

Test [5] can be described thus: qHTS of pediatric cancer cell lines to identify multiple opportunities for drug repurposing: Confirmatory screen for BT-12 cells (AID 1347112). Further: nearly all actives have a fitted effect of over 55% in size. The gist of the method:
as §1

The nature of test [6]: qHTS of pediatric cancer cell lines to identify multiple opportunities for drug repurposing: Confirmatory screen for LAN-5 cells (AID 1347113). Further: nearly all actives have a fitted effect of over 65% in size. The gist of the method:
as §1

Test [7] can be described thus: qHTS of pediatric cancer cell lines to identify multiple opportunities for drug repurposing: Confirmatory screen for DAOY cells (AID 1347114). Further: nearly all actives have a fitted effect of over 65% in size. Summed up:
(§2)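 Viability measured as metabolically active cells via CellTiter-Glo luminescence following 48 hours of compound exposure, 11-point dilutions in confirmatory testing. 500-1,000 cells/well plated 5 hours before dosing; controls were DMSO and 2.3 µM bortezomib.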

Test [8] in a line: qHTS of pediatric cancer cell lines to identify multiple opportunities for drug repurposing: Confirmatory screen for NB-EBc1 cells (AID 1347115). Further: potency means the concentration at half of the fitted maximal effect; nearly all actives have a fitted effect of over 45% in size. Summed up: as §1
Test [9] can be described thus: qHTS of pediatric cancer cell lines to identify multiple opportunities for drug repurposing: Confirmatory screen for SJ-GBM2 cells (AID 1347116). Further: nearly all actives have a fitted effect of over 60% in size. Summed up: as §2
The nature of test [10]: qHTS of pediatric cancer cell lines to identify multiple opportunities for drug repurposing: Confirmatory screen for TC32 cells (AID 1347118). The gist of the method: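 Luminescent ATP read-out (CellTiter-Glo) of metabolically active TC32 cells after 48 h exposure. Concentration-response curves came from 11-point (MIPE, 0.78 nM–46 µM) or 8-point (NPC, 0.59 nM–46 µM) primary titrations; follow-up used 11 points.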

The nature of test [11]: qHTS of pediatric cancer cell lines to identify multiple opportunities for drug repurposing: Confirmatory screen for U-2 OS cells (AID 1347122). Further: nearly all actives have a fitted effect of over 65% in size. The note with it: outcome: dose series up to 45.9 µM. Summed up:
as §1

The nature of test [12]: qHTS of pediatric cancer cell lines to identify multiple opportunities for drug repurposing: Primary screen for OHS-50 cells (AID 1347103). Further: nearly all actives have a fitted effect of over 40% in size. Further: potency means the concentration at half of the fitted maximal effect. Summed up: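 Cells (500-1,000/well) rested 5 h, then received compounds for 48 h; metabolically active cells were measured by CellTiter-Glo luminescence. Final concentrations spanned up to 46 µM (MIPE, 11-point) or 0.59 nM-46 µM (NPC, 8-point) in primary screens, 11-point in follow-ups.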

The nature of test [13]: qHTS of pediatric cancer cell lines to identify multiple opportunities for drug repurposing: Primary screen for RD cells (AID 1347104). Further: nearly all actives have a fitted effect of over 55% in size. Further: potency means the concentration at half of the fitted maximal effect. Summed up: (§3)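 Phenotypic viability qHTS, 48 h compound exposure, CellTiter-Glo luminescence read-out; multi-concentration dosing so that potency and efficacy derive directly from the primary screen's curves.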
Test [14] in a line: qHTS of pediatric cancer cell lines to identify multiple opportunities for drug repurposing: Primary screen for control Hh wild type fibroblast cells (AID 1347106).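 Further: series mostly up to about 46 µM; a drop in luminescence marks cytotoxicity and a rise apparent proliferation; nearly all actives have a fitted effect of over 55% in size.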 Summed up:
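Cells (500-1,000/well) in growth media were settled 5 h at 37 degrees C, then given compounds for 48 h. Viability was read as CellTiter-Glo luminescence. Primary runs used MIPE at 11 points (0.78 nM-46 µM) and NPC at 8 points (0.59 nM-46 µM); follow-ups used 11 points.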

The nature of test [15]: qHTS of pediatric cancer cell lines to identify multiple opportunities for drug repurposing: Primary screen for Rh30 cells (AID 1347107). Further: series mostly up to about 46 µM; nearly all actives have a fitted effect of over 75% in size. Summed up: as §1
The nature of test [16]: qHTS of pediatric cancer cell lines to identify multiple opportunities for drug repurposing: Primary screen for Rh41 cells (AID 1347108). Further: nearly all actives have a fitted effect of over 70% in size. Further: potency means the concentration at half of the fitted maximal effect. The gist of the method:
as §3

The nature of test [17]: qHTS of pediatric cancer cell lines to identify multiple opportunities for drug repurposing: Primary screen for MG 63 (6-TG R) cells (AID 1347105). Further: nearly all actives have a fitted effect of over 50% in size. Further: potency means the concentration at half of the fitted maximal effect. Summed up:
as §3

Take `Cc1ccc2nc(N)[nH]c(=O)c2c1Sc1ccncc1`: the Potency result in test [1], in test [2], in test [5], in test [6] and in test [9] was “inactive” each time. The Potency in [3] is 0.465 µM (active); in test [4], 2.08 µM (active); in [8], 11.7 µM (active); in [10] it was 3.29 µM (active). In addition, the outcome in test [7] and in [11] was inactive.
As to `COc1ccccc1O`, the Potency entry in test [12], in test [13] and in test [16] was “inactive” in each case. In addition, the result in test [14] and in test [15] was inactive.
Turning to `O=C(O)c1ccccn1`, the Potency result in [12], in test [13], in [17] and in [16] was “inactive” each time. In addition, the compound was classed as inactive in test [14] and in test [15].
Take `CN(C)CCC=C1c2ccccc2CCc2ccccc21`: the Potency result in [17] and in test [16] was “inactive” in each case. The compound was called inactive in [14] and in test [15].
Regarding `NS(=O)(=O)c1cc2c(cc1C(F)(F)F)NC(Cc1ccccc1)NS2(=O)=O` (configuration not stated), the Potency entry in test [12], in test [13], in test [17] and in test [16] was “inactive” throughout. Moreover, the call in test [14] and in [15] was inactive.
Turning to `CC(C(O)c1ccc(O)cc1)N1CCC(Cc2ccccc2)CC1` (configuration not stated), the Potency result in test [13] and in test [16] was “inactive” each time. Further, the call in test [14] and in test [15] was inactive.
In the case of `CNC(=O)Oc1ccc2c(c1)[C@]1(C)CCN(C)[C@@H]1N2C`, the Potency result in test [12], in test [13], in test [17] and in [16] was “inactive” in each case. The compound was called inactive in [14] and in test [15].
As for `CCCCN(CCCC)CC(O)c1cc(Cl)cc2c1-c1ccc(Cl)cc1/C2=C/c1ccc(Cl)cc1` (configuration not stated), the Potency result in test [17] and in [16] was “inactive” throughout. The compound was called inactive in test [14] and in test [15].
Regarding `O=C(O)[C@H](O)c1ccccc1`, the Potency result in test [13], in test [17] and in test [16] was “inactive” in each case. Further, the result in test [15] was inactive.
With `c1ccc(CN(CC2=NCCN2)c2ccccc2)cc1`, the Potency result in test [12], in test [17] and in test [16] was “inactive” in each case. Further, the result in test [14] and in test [15] was inactive.
On to `O=C(O)COc1nn(Cc2ccccc2)c2ccccc12`, for which the Potency entry in test [12], in [13], in test [17] and in test [16] was “inactive” in each case. In addition, in [15], the call was inactive.
With `CSc1ccc2c(c1)C(N1CCN(C)CC1)Cc1ccccc1S2` (configuration not stated), the Potency in test [12] is 27.6 µM (active). In addition, the call in test [14] and in test [15] was inactive. The Potency result in test [16] is “inactive”.
In the case of `CN(C)CCCN1c2ccccc2Sc2ccc(Cl)cc21`, in [12], the Potency is 27.6 µM (active). The call in [14] and in test [15] was inactive.
In the case of `OCc1cc(C(O)CNCCCCCCOCCCCc2ccccc2)ccc1O` (configuration not stated), the Potency in test [12] was 19.5 µM (active). The Potency entry in [17] and in [16] was “inactive” throughout. The result in test [14] and in [15] was inactive.
As for `O=C1Nc2ccc(Cl)cc2[C@@](C#CC2CC2)(C(F)(F)F)O1`, the Potency in [12] was 27.6 µM (active). Further, the Potency result in test [13] and in [16] was “inactive” each time. Also, in test [15], the compound was called inactive.
On to `CN(C)CCCN1c2ccccc2CCc2ccccc21`, for which, in test [12], the Potency was 27.6 µM (active). The Potency entry in [17] and in test [16] was “inactive” throughout. The outcome in test [14] and in test [15] was inactive.
On to `COc1ccc2cc1Oc1ccc(cc1)C[C@H]1c3c(cc4c(c3Oc3cc5c(cc3OC)CCN(C)[C@@H]5C2)OCO4)CCN1C`, for which the Potency was 15.5 µM (active) in [12] and 23.7 µM (active) in test [13]. In addition, in test [15], the compound was called inactive.
For `CNCCCC1c2ccccc2C=Cc2ccccc21`, the Potency was 21.9 µM (active) in test [12] and 26.6 µM (active) in [13]. Besides, the result in test [15] was inactive. Also, in test [16], the Potency entry was “inactive”.
For the compound `CCOc1ccc2ccccc2c1C(=O)N[C@@H]1C(=O)N2[C@@H]1SC(C)(C)[C@@H]2C(=O)O`, the Potency result in test [12], in [13], in test [17] and in [16] was “inactive” throughout. In addition, the compound was classed as inactive in test [15].
With `CC[C@H]1CN2CCc3cc(OC)c(OC)cc3[C@@H]2C[C@@H]1C[C@H]1NCCc2cc(OC)c(OC)cc21`, the Potency in test [12] is 0.347 µM (active); in test [13], 0.335 µM (active); in test [17] it was 2.11 µM (active); in test [16], 3.76 µM (active). Also, in test [15], the result was inactive.
Take `CNCCC(Oc1ccc(C(F)(F)F)cc1)c1ccccc1` (configuration not stated): the Potency was 27.6 µM (active) in test [12] and 16.8 µM (active) in test [17]. The call in test [14] and in test [15] was inactive.
